Measurements reported in PubChem BioAssay (NCATS).
Several values for one entry are separate records, joined by “and”; a condition that tells them apart may be missing. Identical values can stand only once. Inconclusive results are not listed. A number with no mark means an inactive call. Activity calls are given as the source filed them. Calls come from the whole dose curve; as a rule, active = well fitted curve in the direction sought with a large enough effect; inconclusive = small, poorly fitted or top-dose-only effect, or another doubt; inactive = no such curve, though single readings can be large; an effect the other way counts as inactive or inconclusive.

How the values were obtained:
[1] = Viability qHTS for spleen associated tyrosine kinase inhibitor (SYKi) naive MV4-11 cells (AID 1963823); note: nearly all actives have a fitted effect of over 40% in size
Summary of the method: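 Luminescence from CellTiter-Glo, developed 10 min at room temperature, gave viability of MV4-11 cells never exposed to SYK inhibitor. Cells (500/well) had been incubated with compounds for 72 hr under standard culture conditions.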

[2] = Viability qHTS for spleen associated tyrosine kinase inhibitor (SYKi) drug resistant MV4-11 cells (AID 1963824); note: nearly all actives have a fitted effect of over 35% in size
Summary of the method: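 CellTiter-Glo luminescence, read 10 min after reagent addition, reports viability after a 72 hr compound exposure. Cells are an MV4-11 line made resistant to SYK inhibition, seeded at 500 per well onto compound-containing plates.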

[3] = Quantitative highthroughput screen to assess conditional lethalithy of NOMO1 cells grown in RPMI1640 with dialyzed fetal bovine serum (RPMI+ds) (AID 1963877); note: nearly all actives have a fitted effect of over 30% in size;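 for Viability: series mostly up to about 46 µM; 100% = DMSO control wells and 0% = empty wells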
Summary of the method: (§1)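 Each medium arm—HPLM with 10% dialyzed FBS, or RPMI1640 with 5 mM glucose and 10% untreated or dialyzed FBS—was screened against an 11-point, 3-fold compound titration for 48 h at 37 °C, with CellTiter-Glo luminescence as endpoint.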

[4] = Quantitative highthroughput screen to assess conditional lethalithy of P12 Ichikawa cells grown in Human Plasma-Like Medium with dialyzed fetal bovine serum (HPLM+ds) (AID 1963879); details: Potency: viability; note: nearly all actives have a fitted effect of over 35% in size; for Viability: series mostly up to about 46 µM
Summary of the method: as §1

[5] = Quantitative highthroughput screen to assess conditional lethalithy of P12 Ichikawa cells grown in RPMI1640 with dialyzed fetal bovine serum (RPMI+ds) (AID 1963880); details: Potency: P12-Ichikawa viability; note: nearly all actives have a fitted effect of over 35% in size;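 for Viability: 100% = DMSO wells and 0% = empty wells on each plate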
Summary of the method: as §1

[6] = Quantitative highthroughput screen to assess conditional lethalithy of P12 Ichikawa cells grown in RPMI1640 with untreated serum (RPMI+s) (AID 1963881); details: Potency: viability; note: nearly all actives have a fitted effect of over 35% in size;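 for Viability: series mostly up to about 46 µM; 100% = DMSO wells and 0% = empty wells without cells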
Summary of the method: as §1

[7] = Quantitative highthroughput screen to assess conditional lethalithy of SEM cells grown in Human Plasma-Like Medium with dialyzed fetal bovine serum (HPLM+ds) (AID 1963882); note: nearly all actives have a fitted effect of over 35% in size; for Viability: series mostly up to about 46 µM
Summary of the method: as §1

[8] = Quantitative highthroughput screen to assess conditional lethalithy of SEM cells grown in RPMI1640 with dialyzed fetal bovine serum (RPMI+ds) (AID 1963884); note: nearly all actives have a fitted effect of over 35% in size;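 for Viability: series mostly up to about 46 µM; 100% = DMSO control wells and 0% = empty wells without cells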
Summary of the method: as §1

[9] = Cellular viability qHTS for adrenocortical cancer (ACC) cell line SW-13 (AID 1963989); details: SW-13 ACC cells viability, CellTiter-Glo, 48 h; activity (max response): stronger effect = lower value; note: nearly all actives have a fitted effect of over 65% in size;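 for activity (max response): cells grown in serum-free medium with ITS supplement; % is set by controls: 0 for no effect and ±100 for the full control effect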
Summary of the method: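 Viability was read as CellTiter-Glo luminescence after 48 h compound treatment (up to 46 uM final) of SW-13 cells grown serum-free; titration curves were fit with a four-parameter logistic model to give IC50 and efficacy.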

[10] = Cellular viability qHTS for adrenocortical cancer (ACC) cell line NCI-H295R (AID 1963990); note: nearly all actives have a fitted effect of over 60% in size
Summary of the method: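 CellTiter-Glo ATP luminescence, read 48 h after compound addition, measured viability of NCI-H295R adrenocortical cells grown serum-free with ITS. Final concentrations spanned up to 46 uM. Data normalized to DMSO and doxorubicin, fitted for IC50 and maximal response.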

[11] = Quantitative highthroughput screen to assess conditional lethalithy of NOMO1 cells grown in Human Plasma-Like Medium with dialyzed fetal bovine serum (HPLM+ds) (AID 1963878); note: nearly all actives have a fitted effect of over 35% in size
Summary of the method: as §1

[12] = Quantitative highthroughput screen to assess conditional lethalithy of SEM cells grown in RPMI1640 with unreated serum (RPMI+s) (AID 1963883); note: nearly all actives have a fitted effect of over 35% in size;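 for Viability: 100% = DMSO wells and 0% = empty wells without cells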
Summary of the method: as §1
Potency is the fitted concentration of half-maximal effect.

Compound	Potency [1]	Potency [2]	Potency [3]	Potency [4]	Potency [5]	Potency [6]	Potency [7]	Potency [8]	Potency [9]	Potency [10]	Potency [11]	Potency [12]	activity (max response) [9]
CC[C@]1(O)C[C@H]2CN(CCc3c([nH]c4ccccc34)[C@@](C(=O)OC)(c3cc4c(cc3OC)N(C=O)[C@H]3[C@@](O)(C(=O)OC)[C@H](OC(C)=O)[C@]5(CC)C=CCN6CC[C@]43[C@@H]65)C2)C1	0.0118 µM (active)	119 nM (active) and 10.5 nM (active)	0.0662 µM (active)	0.0264 µM (active)	0.0418 µM (active)	0.0264 µM (active)	0.0332 µM (active)	0.0469 µM (active)	8.2 nM (active) and 28.2 nM (active)	146 nM (active) and 1.78 µM (active)			
O=C(Nc1cn[nH]c1-c1nc2ccc(CN3CCOCC3)cc2[nH]1)NC1CC1	0.0259 µM (active)	73.1 nM (active) and 51.7 nM (active) and 132 nM (active)	18.7 µM (active)				0.0833 µM (active)	0.0332 µM (active)		20 µM (active)	14.8 µM (active)	0.0418 µM (active)	
CCOC(=O)[C@@H](N)CCC(=O)N[C@@H](CSCc1ccccc1)C(=O)N[C@@H](C(=O)OCC)c1ccccc1	5.9 µM (active)	5.9 µM (active)	inactive	inactive	inactive	inactive	inactive	inactive				inactive	-10.6%
CNC(=O)c1cc(Oc2ccc(NC(=O)Nc3ccc(Cl)c(C(F)(F)F)c3)cc2)ccn1	0.0211 µM (active)	23.5 nM (active) and 59.6 nM (active) and 13 nM (active)	18.7 µM (active)						8.91 µM (active) and 11.6 µM (active)				
OCCNC1CCCc2c1[nH]c1ccc(-c3ccccc3)cc21 (stereo not given)	8.33 µM (active)	8.33 µM (active)		20.9 µM (active)		18.7 µM (active)			15.8 µM (active)	7.08 µM (active)	23.5 µM (active)	16.6 µM (active)	
Nc1nc(=S)c2[nH]cnc2[nH]1	0.934 µM (active)	1.05 µM (active)	7.43 µM (active)		14.8 µM (active)					731 nM (active) and 1.12 µM (active)			
COc1cc(F)c(F)c(Nc2ccc(I)cc2F)c1NS(=O)(=O)C1(C[C@H](O)CO)CC1	0.332 µM (active)	0.525 µM (active)	inactive			inactive			14.1 µM (active)	20 µM (active)		20.9 µM (active)	
Cc1ccc(C(=O)Nc2ccc(CN3CCN(C)CC3)c(C(F)(F)F)c2)cc1C#Cc1cnc2cccnn12	inactive	0.0053 µM (active)							3.16 µM (active)	4.47 µM (active)	0.935 µM (active)		
CN1CCCN(C(=O)c2cccc(-c3ccc(C=C4C(=O)Nc5ccc(Cl)cc54)o3)c2)CC1	0.517 µM (active)	0.461 µM (active)		2.96 µM (active)	14.8 µM (active)	5.9 µM (active)	5.9 µM (active)	1.87 µM (active)				1.32 µM (active)	
Nc1nccc(Oc2ccc(NC(=O)c3c[nH]cc(-c4ccc(F)cc4)c3=O)cc2F)c1Cl	0.0295 µM (active)	0.0291 µM (active)			26.4 µM (active)				8.91 µM (active)	10 µM (active)	20.9 µM (active)	0.59 µM (active)	
Cn1c(=O)c2c(ncn2CC(O)CO)n(C)c1=O (stereo not given)	inactive	inactive		inactive	inactive	inactive	inactive	inactive		inactive		inactive	9.53% and 9.36%
NC(=O)Nc1cc(-c2ccc(CN3CCOCC3)cc2)sc1C(N)=O	0.209 µM (active)	0.468 µM (active)		0.118 µM (active)	0.118 µM (active)	0.118 µM (active)	0.132 µM (active)	0.105 µM (active)		5.01 µM (active)		0.118 µM (active)	-17.8%
Cc1cc(Cl)ccc1OCCCC(=O)NO	14.8 µM (active)	13.2 µM (active)		8.33 µM (active)	1.48 µM (active)	5.9 µM (active)	9.35 µM (active)	9.35 µM (active)		1.26 µM (active)		10.5 µM (active)	
CN1CCN(c2cc(C(=O)Nc3ccc4c(c3)-c3c(c(C(N)=O)nn3-c3ccc(F)cc3)CC4)c(Cl)cn2)CC1	4.11 µM (active)	2.59 µM (active)					23.5 µM (active)			25.1 µM (active)	26.4 µM (active)		-15.3%
NC1(c2ccc(-c3nc4ccn5c(=O)[nH]nc5c4cc3-c3ccccc3)cc2)CCC1	3.72 µM (active)	11.9 µM (active) and 8.2 µM (active) and 5.9 µM (active)					1.66 µM (active)	1.48 µM (active)	20.6 µM (active) and 17.8 µM (active)	10.3 µM (active) and 7.94 µM (active)	20.9 µM (active)	2.09 µM (active)	
